Consider 5 molecules from PubChem BioAssay AID493243 (Broad Institute, 2011).

Values without a mark were called inactive. Activity calls are given as the source filed them. The rule behind the calls is not given here.

This assay in a line: GFP fluorescence signal inhibitors, dose response, artefact control, biochemical, plate reader, dry powder (AID 493243). As to conditions: GFP fluorescence counter-screen; series mostly up to 35 µM; activity change, negative = inhibition: at the top concentration. (In general: Counterscreens check selectivity or assay interference.)
Regarding `Nc1cn(-c2ccccc2)nc1-c1ccc(F)cc1`, the “activity change, negative = inhibition” value was 1.12%.

For orientation: AC50 means the concentration at which the activity in the assay is half-maximal. Take `Cn1nc(-c2ccccn2)nc2c(=O)n(C)c(=O)nc1-2`: the AC50 was 0.752 µM (active).

As for `Cc1oc2c(c1C(=O)NCc1cccnc1)C(=O)c1ccccc1C2=O`, the AC50 was 3.57 µM (active).

For the molecule `Cc1ccccc1-n1ncc2c([N+](=O)[O-])cc([N+](=O)[O-])cc21`, the AC50 was 9.4 µM (active).

`Cc1oc2c(c1C(=O)NCc1ccccn1)C(=O)c1ccccc1C2=O`: the AC50 was 1.04 µM (active).
